GLP1R inv ag: acts as inverse agonist at human GLP-1 receptor; HEK293 GLP-1R CRE-luciferase, luminescence, 24 h; GLP-1R form is constitutively active; Potency, µM (top dose mostly 38.3 µM), for the others: at the top dose activity change, negative = inhibition, hits mostly inhibitors; 410,000 tested, 1.6% active; AID 624417; P43220; also: potency is read from the fitted curve at half-maximal effect; % is scaled to controls: 0 for no effect and ±100 for the full control effect; nearly all actives have a fitted effect of over 55% in size
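HEK293 cells stably co-expressing a cAMP-responsive luciferase reporter and constitutively active GLP-1R were seeded, incubated 12 h, then exposed to compounds for 24 h at 37 C. Luminescence was read 12 min after detection reagent; inverse agonists lower signal.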
HEK293 tox: cytotoxicity counter-screen for GLP-1 receptor inverse agonists | HEK293 cAMP-luciferase reporter cells, luminescence, 24 h | Potency, µM (highest dose often 38.3 µM), inactives show at the highest dose activity change, negative = inhibition, actives largely listed as inhibitors | 410,000 tested, 0.13% active | AID 624418;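 also: loss of luciferase light is scored as toxicity; potency is read from the fitted curve at half-maximal effect; % is scaled to controls: 0 for no effect and ±100 for the full control effect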
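Seeding density was 200 cells/uL; after overnight-length (12 h) culture, 23 nL compounds went on for 24 h at 37 °C. Readout used a luciferase detection reagent, luminescence taken after 12 min at room temperature.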
GLP1R ag: activates the human GLP-1 receptor; HEK293 GLP-1R CRE-luciferase, luminescence, 4-6 h; cells express a hypersensitive GLP-1R form; Potency, µM (top dose mostly 45.6 µM), inactives show top-dose activation, actives largely listed as activators; 380,000 tested, 0.007% active; AID 624172; also: potency is read from the fitted curve at half-maximal effect; % of control where 0% means no effect
PTHR1 ag: activates the human parathyroid hormone receptor PTHR1; 410,000 tested, 0.075% active; Q03431; Potency, µM (series often up to 115 µM), without a hit: at the top dose activation, hits mostly activators; HEK293 GP2 PTHR1 cells, GloSensor cAMP luminescence, 1 h; also: potency is read from the fitted curve at half-maximal effect; nearly all actives have a fitted effect of over 55% in size
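HEK-293-derived GP2 cells expressing PTHR1 and a GloSensor cAMP reporter, 3,000/well, plated overnight, given luciferin plus IBMX (each 0.5 mM as added) for 1 h at 37 °C, then compound for 1 h at 37 °C. Luminescence was read after 15 min at room temperature.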
TRHR agonist: TRH receptor (human) agonism. activation, % at 2 µM. 360,000 tested, 0.18% active. P34981. TRHR cells, calcium flux fluo-8, FDSS agonist mode; in the data active = activation above about 30%; also: 0% is about no effect
Target sequence (P34981 whole entry, looked up): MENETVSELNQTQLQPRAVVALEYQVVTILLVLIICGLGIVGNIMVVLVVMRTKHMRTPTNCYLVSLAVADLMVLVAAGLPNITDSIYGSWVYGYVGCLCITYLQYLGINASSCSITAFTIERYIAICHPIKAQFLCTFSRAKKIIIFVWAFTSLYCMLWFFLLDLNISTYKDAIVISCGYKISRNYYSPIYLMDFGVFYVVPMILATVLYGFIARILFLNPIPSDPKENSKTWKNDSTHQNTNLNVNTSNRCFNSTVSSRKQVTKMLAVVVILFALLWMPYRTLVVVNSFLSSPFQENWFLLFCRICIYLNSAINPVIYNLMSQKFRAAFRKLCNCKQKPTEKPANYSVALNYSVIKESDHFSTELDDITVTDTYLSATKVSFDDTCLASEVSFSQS
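In this calcium-flux screen, cells bearing human TRHR are dye-loaded with fluo-8, baselined for 10 cycles, then exposed to library compounds; positive kinetic calcium responses during the agonist phase mark hits, with TRH as control.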
TRHR enhancer: allosterically enhances the human TRH receptor. P34981. TRHR cells, fluo-8 calcium fluorescence, EC20 TRH enhancement. enhancement, % at 2 µM. 360,000 tested, 0.66% active. AID 493056; in the data active = enhancement above about 30%; also: 0% is about no effect
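Enhancer read-out: after compound pinning and an initial kinetic agonist-mode read, an EC20 of TRH (10 nM final) was injected and fluo-8 calcium signal (Ex 480/Em 530) followed at 1 s/cycle for 100 cycles in TRHR-expressing cells.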
Starred values were filed as active, the others as inactive; i = inactive; ? = inconclusive; / = no result given; [ ] = dose if it differs, or a comment. In the library only some 2.4% were active in any assay of this set; here they are far more common. Unless noted, calls follow the shape of the dose curve; as a rule, active = well fitted curve in the direction sought with a large enough effect; inconclusive = small, poorly fitted or top-dose-only effect, or another doubt; inactive = no such curve, though single readings can be large; an effect the other way counts as inactive or inconclusive.

SMILES	GLP1R inv ag	HEK293 tox	GLP1R ag	PTHR1 ag	TRHR agonist	TRHR enhancer
O=C(COc1cccnc1[N+](=O)[O-])N1CCc2ccccc21	13.5%	-6.8%	10.9%	-4.5%	-0.3	30.6*
CC(NCC(=O)NCC(=O)Nc1ccc(F)cc1)c1cccc(C(F)(F)F)c1 (configuration not stated)	?	-6.7%	1.5%	i	/	/
CCOC(=O)N1CCc2c(sc(NCc3ccc(N(C)C)cc3)c2C(=O)Nc2ccc(OC)cc2)C1	-19.2%	-3.8%	/	-18.8%	-0.9	-6.7
COc1cc(C(=O)N/C(=C\c2cn(C)c3ccccc23)C(=O)NCCCn2ccnc2)cc(OC)c1OC	-11.9%	0.2%	-0.4%	-18.0%	0.0	-3.5
COc1ccc(Cl)cc1N(C)C(=O)c1ccc2c(=O)n3c(nc2c1)CCCCC3	2.0%	2.6%	/	i	0.5	1.3
CC(OCCN1CCCC1)(c1ccc(F)cc1)c1ccc(F)cc1	10µM*	?	-2.2%	i	0.6	-7.4
Cc1ccc(CSc2ccc3nnc(-c4ccccn4)n3n2)cc1	0.0%[7.66 µM]	-0.2%[7.66 µM]	7.1%	-4.0%	0.0	2.2
CNc1nc(N)c(C(=O)C23CC4CC(CC(C4)C2)C3)s1	5.62µM*	-26.5%	6.3%	i	1.2	-4.8
CC(C)Cn1c(CNC(=O)c2ccccc2)nc2ccccc21	14.1µM*	-11.0%	2.9%	-50.4%	-0.3	-0.6
CCO/C=C/C(O)(CNC(=O)c1ccc(C(C)(C)C)cc1)C(F)(F)F (configuration not stated)	8.91µM*	-17.5%	-2.5%	-17.9%	0.1	0.3
O=C(c1ccccc1S(=O)(=O)NCc1ccccc1)N1CCCCC1	-22.4%	-24.3%	6.7%	i	0.1	5.4
CC1(C(=O)Nc2ccc3c(c2)OCO3)CCN1C(=O)Cc1cccs1 (configuration not stated)	14.9%	1.2%	2.1%	-7.9%	/	/
COc1ccc(N(Cc2cccs2)C(=O)COc2cccc(Cl)c2)cc1	14.1µM*	2.1%	/	i	2.1	-3.4
CC(=O)c1ccc(OCc2cc(C(=O)N(C)Cc3ccccn3)no2)cc1	9.5%	3.8%	-8.8%	-20.6%	0.4	-0.4
CC(=O)OC1(C(C)=O)CCC2C3CC4OC45CC(O)CCC5(C)C3CCC21C (configuration not stated)	1.6%	2.4%	9.6%	i	/	/
COc1ccc(-c2cc(C3CCN(Cc4cccc(C(F)(F)F)c4)CC3)[nH]n2)cc1	5.01µM*	?	4.7%	-91.4%	1.2	-0.2
C=CCN(CC=C)C(=O)C1c2ccccc2Oc2ccccc21	?	0.9%	-5.3%	-58.0%	/	/
Cc1ccc2nc(N3CCN(CCO)CC3)nc(-c3ccccc3)c2c1	6.31µM*	67.8%	21.3%	i	-1.1	22.0
O=C(NCCN1CCOCC1)c1ccc2c(c1)N(Cc1ccc(F)cc1)C(=O)CS2	20.2%	-8.6%	-2.3%	24.4%	0.0	-1.5
O=C(O)CN1CCN(Cc2ccc(F)cc2)C1=O	8.1%	7.5%	-0.6%	4.7%	-0.4	3.2
CCOc1ccc(S(=O)(=O)N2CCOCC2)c2ccccc12	-3.6%	-3.9%	10.6%	-30.2%	19.9	-0.5
O=C1N/C(=N\S(=O)(=O)c2ccccc2)S/C1=C\c1cc([N+](=O)[O-])ccc1O	1.0%	28.3%	-0.3%	i	113.7*	39.6*
CN(c1ccccc1)S(=O)(=O)c1ccc(NC(=O)c2ccccc2)cc1	10µM*	0.4%	0.5%	-49.5%	1.6	5.2
Cc1c(/C=N/NC(=O)C(NC(=O)c2ccc3c(c2)OCO3)C(C)C)c2ccccc2n1C (configuration not stated)	?	-6.0%	-2.9%	-13.4%	5.9	32.1*
Cn1nnc2c(N3CCN(c4cccc(C(F)(F)F)c4)CC3)ncnc21	5.4%	0.7%	/	-15.4%	-0.9	2.4
SMILES	GLP1R inv ag	HEK293 tox	GLP1R ag	PTHR1 ag	TRHR agonist	TRHR enhancer
O=C(CN1CCN(CC(=O)Nc2ccc3c(c2)OC2(CCCCC2)O3)CC1)Nc1cccc(F)c1	10µM*	?	-7.2%	i	/	/
Cc1oc2ccc(NS(=O)(=O)c3ccccc3)cc2c1C(=O)Nc1ccccc1	?	-13.8%	6.2%	i	0.1	-1.4
CCOC(=O)c1sc(=S)n(-c2ccccc2)c1C	17.4%	1.2%	27.8%	i	-1.5	-1.8
CC(C)(C)n1nnnc1C(c1cccnc1)N(Cc1ccccc1)Cc1ccco1 (configuration not stated)	108.0%	63.2%	-0.5%	i	-1.0	10.1
CCc1nnc(NC(=O)c2nc(SCc3ccccc3C)ncc2Cl)s1	3.5%	2.1%	/	-22.8%	-1.0	1.7
CCCCNC(=O)c1ccccc1NC(=O)CCSc1ccccc1	10µM*	5.3%	24.3%	-21.2%[57.5 µM]	-1.0	20.8
O=C(CN1c2ccccc2S(=O)(=O)c2ccccc21)NCc1ccccc1	?	1.9%	3.1%	-22.0%	-0.2	5.5
CC(C)NCCOCCSc1ccc(Cl)cc1	12.6µM*	-4.7%	-5.1%	-15.5%	0.0	-1.5
CN(C)CCCN(C(=O)c1sc2ccccc2c1Cl)c1nc2ccc(F)cc2s1	10µM*	-27.4%	4.3%	i	-0.2	-6.5
N#Cc1cccc(NC(=O)COC(=O)CCc2nc3ccccc3c(=O)[nH]2)c1	12.5%	-1.2%	6.9%	i	-0.2	4.1
Cc1ccc(C)c(NC(=S)NC(NC(=O)/C=C/c2ccccc2)C(Cl)(Cl)Cl)c1 (configuration not stated)	3.55µM*	-20.5%	-15.0%	-21.5%[57.5 µM]	0.9	-2.4
CC(C(=O)Nc1ccccc1F)N1CCN(C)CC1 (configuration not stated)	/	/	/	/	-0.6	30.3*
COC(=O)N/N=C/c1cn(Cc2ccccc2F)c2ccccc12	?	0.6%	5.5%	i	0.2	-6.8
COc1ccc2cc(-c3cc(C(=O)O)c4ccccc4n3)ccc2c1	2.24µM*	14.1%	-19.6%	-12.0%[57.5 µM]	/	/
CC(C)c1ccc(NC2CCCN(C(=O)CC3CCCC3)C2)cc1 (configuration not stated)	6.31µM*	6.4%	20.2%	-29.8%	0.4	-3.6

Screens as filed in PubChem.
